Bioassay records: PubChem BioAssay, several laboratories
SMARCA2 act – SMARCA2 function activation, primary screen. MG213 cells, MMTV-luciferase reporter, dexamethasone, overnight. activation, % at 9.1 µM. hit rate 1% among 370,000; in the data active = activation above about 7.8%;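 note: 0% = vehicle wells and 100% = reference activator wells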
697 NFkB inh – inhibitors of the PMA/ionomycin-induced NF-kB reporter in 697 B cells; 697 B-cell NF-kB luciferase reporter, 16 h; inhibition, % at 4 µM; hit rate 0.33% among 330,000; AID 435022; in the data active = inhibition above about 35%
Gli-Sufu antag – antagonists of Gli-Sufu signaling. AID 588413. Sufu-KO-LIGHT fibroblasts, Gli luciferase reporter luminescence. inhibition, % at 5 µM. hit rate 0.74% among 340,000;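 active = inhibition above about 55%, limit read from the data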;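 note: 0% = DMSO-treated cells and 100% = wells with medium but no cells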
Jurkat NFkB inh – lowers PMA/ionomycin-induced NF-kB signal in Jurkat cells; PMA/ionomycin-induced NF-kB luciferase reporter, luminescence; inhibition, % at 4 µM; hit rate 0.53% among 330,000; AID 435003; in the data active = inhibition above about 50%
esBAF inh – inhibitors of esBAF chromatin remodeling in mouse ES cells; AID 602393; reporter increase, % at 12.5 µM; hit rate 2% among 350,000; Bmi1-luciferase knock-in reporter, 24 h; 100% = twice the neutral-well signal; in the data active = activation above about 40%; inconclusive = no clear call, values can overlap the other calls;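 note: 0% = median of the plate's neutral control wells and 100% = double that signal; a rise in the Bmi1 reporter signal indicates esBAF inhibition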
Jurkat NFkB conf – lowers PMA/ionomycin-induced NF-kB signal in Jurkat cells | shares compounds with Jurkat NFkB inh | Jurkat NF-kB luciferase, 16 h | inhibition, % at 4 µM | hit rate 27% among 2,700;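 active = inhibition reaching about 45% at 4 µM in either replicate, limit read from the data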;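 note: plate controls were PMA/ionomycin stimulated DMSO wells for no effect and unstimulated DMSO wells for full effect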
Numbers without * were called inactive; ? = inconclusive; nt = no result given. Only some compounds are listed: those with a hit (about 3.3% of all), similar ones and a draw of the others.

SMILES	SMARCA2 act	697 NFkB inh	Gli-Sufu antag	Jurkat NFkB inh	esBAF inh	Jurkat NFkB conf
O=C(c1cc(-c2cccc(O)c2)on1)N1CCCCC1	6	-184	-3	-160	-17	-88
COc1ccc(NC(=O)N(C)C[C@H]2Oc3ccc(NS(=O)(=O)c4cn(C)cn4)cc3CC(=O)N([C@H](C)CO)C[C@@H]2C)cc1	nt	nt	nt	nt	-1	nt
COCC(=O)Nc1ccc2c(c1)C(=O)N(C)C[C@H](OC)[C@H](C)CN(C(=O)c1ccncc1)[C@H](C)CO2	nt	nt	nt	nt	-9	nt
Nc1ccc(C(=O)Nc2nc3ccccc3s2)cc1	2	-140	-144	-201	-17	-139
CCN(CC)c1ccc2nc3ccc(N)cc3[n+](-c3ccccc3)c2c1	-8	20	93*	83*	-82	68*
O=C(C[C@H]1CC[C@H]2[C@@H](COC[C@H](O)CN2S(=O)(=O)c2ccccc2)O1)N1CCOCC1	nt	nt	nt	nt	4	nt
Cc1ccc(Nc2nc(N)c3ccccc3n2)cc1C	1	-248	-3	-166	-61	-120
Cc1noc(C)c1S(=O)(=O)N(C)C[C@H]1OCCCC[C@@H](C)Oc2ccc(NC(=O)NC3CCCCC3)cc2C(=O)N([C@@H](C)CO)C[C@H]1C	nt	nt	nt	nt	0	nt
Cc1nonc1OCCN1CCN(c2ccc([N+](=O)[O-])cc2)CC1	-3	-18	-12	58*	nt	24
Oc1ccc(CN2CCN(c3ccccc3)CC2)c2cccnc12	nt	-25	12	4	0	nt
COC(=O)Nc1nc2ccc(-c3n[nH]c(=O)c4ccccc34)cc2[nH]1	1	-82	-8	71*	-11	9
COc1ccc([C@H]2CC(=O)C=C(c3c(OC)cccc3OC)C2)cc1	-1	-59	6	57*	0	51*
Cc1ccc(N/C=C(/C#N)c2ccsc2)cc1C	8	-161	-10	-172	62*	-48
CC(=O)c1nnn(-c2nc(N)nc(N(c3ccccc3)c3ccccc3)n2)c1C	-2	-8	16	-13	0	nt
Cc1ccccc1-c1cc(-c2ccccc2O)on1	8	-98	13	-193	24	-128
C[C@H](CO)N1C[C@H](C)[C@H](CN(C)S(=O)(=O)c2ccc(Cl)cc2)Oc2ccc(NC(=O)CCCCCC(=O)Nc3ccccc3N)cc2CC1=O	nt	nt	nt	nt	-9	nt
CCC(=O)N1C[C@H](C)[C@@H](OC)CN(C)C(=O)c2ccc(NC(=O)c3cc(C)on3)cc2OC[C@H]1C	nt	nt	nt	nt	4	nt
COc1ccc(N2CCN(S(=O)(=O)c3cc(-c4cc(C)no4)ccc3C(C)C)CC2)cc1	-2	-73	11	23	-7	nt
O=C(c1cn(Cc2ccccc2)nc1-c1ccccc1)N1CCN(c2ccccn2)CC1	1	-37	-6	53*	-1	39
CCn1c(=O)n(CC)c2cc(N3CCCC3)c(NC(=O)c3cccc(C)c3)cc21	1	12	-3	4	-6	nt
C/C(=N\OCc1cccc(C(=O)O)c1)c1ccc(Cl)cc1	6	13	-231	62*	nt	38
C/C(=N\NC(=O)c1ccccc1Cl)c1ccccn1	0	-146	64*	89*	0	-17
NS(=O)(=O)c1ccc(N/N=C/c2cn(-c3ccccc3)nc2-c2cccs2)c([N+](=O)[O-])c1	-3	-7	6	-26	-2	nt
CCN(CC)c1ccc(N=Nc2nn(C)c(C)c2[N+](=O)[O-])cc1	4	-189	-103	-178	nt	-106
CCCCCCCn1c2c(c(=N)c3ccccc31)CCC2	-10	25	89*	72*	nt	67*
SMILES	SMARCA2 act	697 NFkB inh	Gli-Sufu antag	Jurkat NFkB inh	esBAF inh	Jurkat NFkB conf
COc1ccc(-c2cc(C(=O)NC3CCCC3)no2)cc1	4	-122	-32	-142	7	nt
O=C(Nc1nc2ccccc2[nH]1)c1cccc(Cl)c1	1	-235	-82	-160	14	-123
COc1ccc(-c2cc(NC(C)=O)c3ncc(-c4cccc(C(C)=O)c4)n3c2)cc1OC	-2	nt	nt	nt	3	nt
CCCCCc1ccc(OCCCC[n+]2ccc(C)cc2)c(CCCCC)c1	-10	34	86*	54*	nt	54*
CCSc1nc2ccccc2n1C(=O)/C=C\c1ccc(OC)c(OC)c1	3	-136	0	53*	21	42
CCCc1cc(C(=O)Nc2ccc(CC)cc2)no1	3	-136	-8	-177	77*	-91
CCn1cc2nc(SCC(=O)Nc3ccc(OC)cc3OC)n(Cc3ccc(OC)cc3)c(=O)c2n1	-1	-23	0	52*	-9	30
O=C(O)CCn1nnc(-c2cccs2)n1	0	1	-23	-8	-8	nt
COc1ccc(N(C(=O)c2snc(C(N)=O)c2N)C(C(=O)NC2CCCC2)c2cccs2)cc1OC (stereo not given)	-2	13	-1	-3	4	nt
COc1ccc(/C=N/NC(=O)CCn2cnc(-c3ccccc3)c2-c2ccccc2)cc1	1	8	22	57*	nt	27
COc1ccc(CCNC(=O)[C@H](C)N2C(=O)N3CCc4c([nH]c5ccccc45)[C@@]3(C)C2=O)cc1OC	-2	8	-2	4	-11	nt
COC(=O)c1cccc(NC(=O)NC(=O)c2ccc(Cl)cc2)c1	7	-34	-76	86*	-10	3
COc1ccc2nc(NC(=O)c3ccccc3C(=O)O)sc2c1	3	8	29	2	9	nt
Cc1ccn2c(=O)nc(SCC(=O)c3ccc(Cl)cc3)nc2c1	4	-52	-5	-25	nt	nt
CCOC(=O)Nc1nc(-c2ccccc2)c(C(=O)c2ccccc2)s1	-4	-7	49	51*	-7	50*
C[C@@H]1CN([C@H](C)CO)S(=O)(=O)c2ccc(-c3ccccc3)cc2O[C@@H]1CN(C)C(=O)C1CCCCC1	nt	nt	nt	nt	0	nt
Clc1cccc(Cl)c1/C=N/Nc1c(Cl)cncc1Cl	-4	-35	-16	73*	nt	49
COc1ccc(-c2noc(N3CCC(C(=O)Nc4ccc(OC)cc4OC)CC3)n2)cc1	0	29	-4	5	-21	nt
c1ccc(-c2nc3ccccc3[nH]2)nc1	3	-70	-54	-87	19	nt
CN(C)/C=C/C(=O)c1ccc(Cl)cc1Cl	-1	8	-8	0	nt	nt
O=C(c1ccc(CS(=O)c2ccccc2Cl)o1)N1CCN(c2ccccn2)CC1 (stereo not given)	0	-43	11	52*	8	48
Clc1ccc(-c2cn3c(n2)-c2ccccc2C3)cc1Cl	0	-246	-139	-158	nt	-112
O=C(NC1CCCC1)[C@H]1[C@H](CO)[C@H]2Cn3c(cccc3=O)[C@@H]1N2Cc1cc(F)ccc1F	nt	nt	nt	nt	1	nt
O=C(Nc1cccc(-c2ccc(N3CCOCC3)nn2)c1)c1ccc(F)cc1F	0	-36	-66	-46	nt	nt
O=C(CCn1nnc(-c2cccs2)n1)N1CCOCC1	-5	nt	nt	nt	nt	nt
Cc1ccc(NC(=O)C2Cc3ccccc3O/C2=N\O)cc1C (stereo not given)	3	-16	-13	-31	?	nt
C[C@H]1CN([C@@H](C)CO)S(=O)(=O)c2ccc(C#CC(C)(C)O)cc2O[C@@H]1CN(C)Cc1ccc(-c2ccccc2)cc1	nt	nt	nt	nt	-13	nt
Cc1ccc(-c2noc(-c3ccccc3F)n2)cc1	3	-198	-100	-147	-15	nt
Cc1cc(NC(=O)COC(=O)c2ccc(S(=O)(=O)N3CCCc4ccccc43)cc2)no1	0	-26	20	51*	-4	39
Cn1c(NC(=O)c2ccco2)c(-c2ccccc2)c(=O)c2ccccc21	-2	1	-1	9	-4	nt
